Test results reported in PubChem BioAssay (NCATS).
“And” between values parts separate entries of the source, which are not always exact repeats. Equal values may be shown once. Records with an inconclusive call do not appear. Where a call stands in place of a potency, no number is given. Unmarked numbers belong to inactive results. The source made the active and inactive calls. Calls come from the whole dose curve; as a rule, active = well fitted curve in the direction sought with a large enough effect; inconclusive = small, poorly fitted or top-dose-only effect, or another doubt; inactive = no such curve, though single readings can be large; an effect the other way counts as inactive or inconclusive. Non-standard residues stand in square brackets, D forms with d. Residues, ends and D or L forms follow the SMILES beside them. *: point of attachment. Sta = CC(C)C[C@H](N)[C@@H](O)CC(=O)O; Isovaleryl = CC(C)CC(=O)*

Tests used:
[1] = target: Cellular tumor antigen p53 (Homo sapiens) (UniProt P04637); test: Primary qHTS for small molecule compounds that upregulate eGFP-tagged delta133p53alpha (in N-terminal) cells. (AID 2060322); settings: NCI-H358 eGFP-delta133p53alpha fluorescence, 24 h; activation: stronger effect = higher value; note: nearly all actives have a fitted effect of over 75% in size;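 for activation: cells pre-induced with doxycycline then dosed without doxycycline; series mostly up to about 56 µM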
Outline: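 NCI-H358 cells pre-induced 24 h with 10 ng/ml doxycycline for eGFP-delta133p53alpha, plated dox-free and exposed 24 h at 37C to titrated compounds. Fixed, Hoechst-stained; gated GFP peak intensity by laser scanning cytometry, normalized to DMSO (0%) and 57.5 uM 5-azacytidine (100%).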

[2] = BET inhibitor-based combinations targeting novel dependencies in MECOM-rearranged (r) AML: SET-2 cell line (AID 2202231); settings: SET-2 AML cells viability, CellTiter-Glo luminescence, 48 h; viability: stronger effect = lower value, concentration not given here; note: nearly all actives have a fitted effect of over 35% in size
Outline: (§1)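 Luminescent ATP readout (CellTiter-Glo) after 48 hr drug exposure gives viability. Curves span 11 concentrations and are normalized to DMSO and empty wells. Activity is reported as area under the curve and its Z-transform within each cell line.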

[3] = BET inhibitor-based combinations targeting novel dependencies in MECOM-rearranged (r) AML: OCI-AML3 cell line (AID 2202232); settings: Potency: OCI-AML3 viability; note: nearly all actives have a fitted effect of over 35% in size
Outline: as §1

[4] = BET inhibitor-based combinations targeting novel dependencies in MECOM-rearranged (r) AML: HNT-34 cell line (AID 2202234); note: nearly all actives have a fitted effect of over 35% in size
Outline: (§2)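 Luminescent ATP readout (CellTiter-Glo, 15 min at room temperature) after 48 hr drug exposure gave viability. Dose-response curves, normalized to DMSO and empty-well controls, were summarized as area under the curve and its mean-centred Z-score.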

[5] = BET inhibitor-based combinations targeting novel dependencies in MECOM-rearranged (r) AML: UCSD-AML1 cell line (AID 2202235); note: nearly all actives have a fitted effect of over 40% in size
Outline: as §2

[6] = BET inhibitor-based combinations targeting novel dependencies in MECOM-rearranged (r) AML: AML-191 cell line (AID 2202236; note: nearly all actives have a fitted effect of over 35% in size)
Outline: as §1

[7] = BET inhibitor-based combinations targeting novel dependencies in MECOM-rearranged (r) AML: AML-194 cell line (AID 2202237; note: nearly all actives have a fitted effect of over 40% in size)
Outline: as §1

[8] = BET inhibitor-based combinations targeting novel dependencies in MECOM-rearranged (r) AML: MV-4-11 cell line (AID 2202233); note: nearly all actives have a fitted effect of over 45% in size
Outline: as §2
Potency is the fitted concentration of half-maximal effect.

Cellular tumor antigen p53 (Homo sapiens), sequence (P04637 whole entry, looked up): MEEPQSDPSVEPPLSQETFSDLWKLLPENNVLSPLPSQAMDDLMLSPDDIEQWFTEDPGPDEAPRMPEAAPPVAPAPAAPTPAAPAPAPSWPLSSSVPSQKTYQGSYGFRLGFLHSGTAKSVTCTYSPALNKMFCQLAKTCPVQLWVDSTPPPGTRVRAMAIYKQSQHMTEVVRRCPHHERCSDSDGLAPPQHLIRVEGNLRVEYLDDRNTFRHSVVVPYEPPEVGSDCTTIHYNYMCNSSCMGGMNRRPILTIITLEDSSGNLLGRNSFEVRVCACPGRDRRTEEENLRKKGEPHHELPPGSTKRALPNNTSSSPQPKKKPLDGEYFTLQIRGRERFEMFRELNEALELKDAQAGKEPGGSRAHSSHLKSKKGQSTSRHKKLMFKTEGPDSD

SMILES	activation [1]	viability [2] [%]	Potency [3]	Potency [4]	Potency [5]	Potency [6]	Potency [7]	Potency [1]	Potency [2]	Potency [8]
CC(C)Cn1cnc2c(N)nc3ccccc3c21	-10% and 13.9%	101	inactive	inactive	inactive	inactive	inactive			
C[C@H]1COc2c(N3CCN(C)CC3)c(F)cc3c(=O)c(C(=O)O)cn1c23	-12.8%	108	inactive	inactive	inactive		inactive			
CC(S)C(=O)NCC(=O)O (stereo not drawn)	9.72%	114	8.33 µM (active)	inactive	inactive		inactive			
CO[C@@H]1[C@@H](OC(N)=O)[C@@H](O)[C@H](Oc2ccc3c(O)c(NC(=O)c4ccc(O)c(CC=C(C)C)c4)c(=O)oc3c2C)OC1(C)C	-10.7% and -17.4%	122	inactive	inactive	inactive		inactive			
CCC(C)(C)c1ccc(CC(C)CN2C[C@@H](C)O[C@@H](C)C2)cc1 (stereo partly drawn)	-16.4%	82.6	inactive	inactive	inactive		inactive			
N#Cc1ccnc(Nc2cc(C3CCN(C4COC4)CC3)cc(N3CCC(F)(F)C3)n2)c1			8.33 µM (active)	0.833 µM (active)	2.95 µM (active)	2.95 µM (active)	4.17 µM (active)	27.2 µM (active)	3.72 µM (active)	
CCCCCCCCCCCCCCCC(=O)O[C@H]1[C@@H](O)[C@@H](O)[C@@H]([C@H](NC(=O)[C@@H]2C[C@@H](CCC)CN2C)[C@H](C)Cl)O[C@@H]1SC	17.9%	108								16.6 µM (active)
Cc1cccc(N(C)C(=S)Oc2ccc3ccccc3c2)c1	2.82% and 1.76%	85.9	inactive	inactive	inactive		inactive			
C[C@@H]1CN(CC(=O)Nc2ccc3c(c2)Cc2cccc(-c4cc(=O)cc(N5CCOCC5)o4)c2S3)C[C@H](C)O1		86.1						27.3 µM (active)		14.8 µM (active)
O=C1c2cccc(O)c2C(=O)c2c(O)cc(CO)cc21	-5.26%	116	inactive	inactive	inactive	inactive	inactive			
NC(=O)c1cccc(-c2cccc(OC(=O)NC3CCCCC3)c2)c1	-16.3%	103	inactive	inactive	inactive	inactive	inactive			
CC1(C)CCC(C)(C)c2cc(NC(=O)c3ccc(C(=O)O)cc3)ccc21	-13% and 3.42%	80.9	inactive	1.66 µM (active)	inactive	0.0021 µM (active)	inactive			
CC(=O)OC1C(C)OC(Oc2c(-c3ccc(O)cc3)oc3cc(O)cc(O)c3c2=O)C(O)C1OC(C)=O (stereo not drawn)	34.7%	114	inactive	inactive	inactive		inactive			
Cc1ccccc1N1C(=O)c2cc(S(N)(=O)=O)c(Cl)cc2NC1C (stereo not drawn)	-15.9% and -14.5%	115	inactive	inactive	inactive		inactive			
Cn1cc(-c2ccc3nnc(Sc4ccc5ncccc5c4)n3n2)cn1	-0.663%	107	inactive		inactive		inactive			
CC(C)(C)NC(=O)[C@H]1CC[C@H]2[C@@H]3CC[C@H]4NC(=O)C=C[C@]4(C)[C@H]3CC[C@]12C	-14.2% and -4.21%	98.4	inactive	inactive	inactive	inactive	inactive			
O=C(O)CCCCC(CCSCc1ccccc1)SCc1ccccc1 (stereo not drawn)	1.42%	107	inactive	inactive	inactive	inactive	inactive			
Oc1ccc(OCc2ccccc2)cc1	-16.4% and -11.2%	81.8								9.34 µM (active)
CN1c2cc(O)c(N=NC(N)=O)cc2CC1S(=O)(=O)O (stereo not drawn)	16.4%	89.9	inactive		inactive	inactive	inactive			
Cc1ccc(/C=N/NC(=O)c2ccccc2Oc2ccccc2)o1	-11.8%	107	inactive			inactive	inactive			
NC(=O)c1cccnc1	-14.2% and 9.71%	106	inactive	inactive	inactive	inactive	inactive			
COc1ccc(CC2=NN3C([C@@H](CCc4ccccc4)[C@@H](C)O)=NC(C)C3C(=O)N2)cc1OC (stereo partly drawn)	-13.9%	101	7.42 µM (active)	18.6 µM (active)		16.6 µM (active)	inactive			

SMILES	activation [1]	viability [2] [%]	Potency [3]	Potency [4]	Potency [5]	Potency [6]	Potency [7]	Potency [1]	Potency [2]	Potency [8]
CCOC(=O)c1ccc(OC(=O)CCCCCN=C(N)N)cc1	31%	106	inactive	inactive	inactive	inactive	inactive			
CC(C)CC(=O)N[C@H](C(=O)N[C@H](C(=O)N[C@@H](CC(C)C)[C@@H](O)CC(=O)N[C@@H](C)C(=O)N[C@@H](CC(C)C)[C@@H](O)CC(=O)O)C(C)C)C(C)C (Isovaleryl-VV[Sta]A[Sta]-OH)	-1.4%	117	inactive	inactive	inactive	inactive	inactive			
CC(NCCc1ccc(O)cc1)C(O)c1ccc(O)cc1 (stereo not drawn)	-5.46%	112	inactive	inactive	inactive	inactive	inactive			
COc1cc(C(C)C)c(Oc2cnc(NC(CO)CO)nc2N)cc1I	-13.5%	99.2	inactive			inactive	inactive			
CC(C)OC(=O)C(C(=O)OC(C)C)=C1SC=CS1	3.95% and 27.9%	105	inactive	inactive		inactive	inactive			
C[C@]12CCC3c4ccc(O)cc4CCC3C1CCC2=O (stereo partly drawn)	-0.196%	99.9	inactive		26.3 µM (active)	inactive	inactive			
COc1cc(OC2CCN(C)CC2)ccc1Nc1ncc2c(n1)n(C1CCCC1)c(=O)n2C	2.88%		13.2 µM (active)	13.2 µM (active)	14.8 µM (active)	18.6 µM (active)	16.6 µM (active)		4.68 µM (active)	
CC(C)C(C)C=CC(C)C1CCC2C3=CC=C4CC(O)CCC4(C)C3CCC21C (stereo not drawn)	11%	121	inactive	inactive		inactive	inactive			
Cc1ccc(-n2nc(C(C)(C)C)cc2NC(=O)Nc2ccc(OCCN3CCOCC3)c3ccccc23)cc1	23.4%	102	18.6 µM (active)		inactive	18.6 µM (active)	inactive			
C#CCC(Cc1cnc2nc(N)nc(N)c2n1)c1ccc(C(=O)N[C@@H](CCC(=O)O)C(=O)O)cc1 (stereo partly drawn)	-21.3%								0.0019 µM (active)	0.0053 µM (active)
COc1ccc(COc2cc3oc(=O)c4cc(C(C)O)ccc4c3cc2OC)cc1 (stereo not drawn)	0.91%	86.4	14.8 µM (active)			20.9 µM (active)				
c1cc(-c2sc(-c3ccncc3)c(-c3ccncc3)c2-c2ccncc2)ccn1	6.76%	103	inactive		inactive	inactive	inactive			
O=C(O)c1ccc(-n2nc(-c3ccccc3O)nc2-c2ccccc2O)cc1	-1.69% and -24.7%		14.8 µM (active)		inactive	16.6 µM (active)			20.9 µM (active)	
COc1c(N2C[C@@H]3CCCN[C@H]3C2)c(F)cc2c(=O)c(C(=O)O)cn(C3CC3)c12	0.987%		inactive	inactive		inactive	inactive		14.8 µM (active)	
CCC(=O)O[C@]1(C(=O)CCl)[C@@H](C)C[C@H]2[C@@H]3CCC4=CC(=O)C=C[C@]4(C)[C@@]3(F)[C@@H](O)C[C@@]21C	6.69% and -0.269%	97.3		20.9 µM (active)	inactive					20.9 µM (active)
O=C(O)C(=O)Nc1cccc(-c2nn[nH]n2)c1	-3.95%	121		inactive	inactive	inactive	inactive			inactive
Nc1[nH]c(=O)ncc1F	10.9% and -17.3%	119		inactive	inactive	inactive	inactive			inactive
CC1=C(CC(=O)O)c2cc(F)ccc2C1=Cc1ccc(S(C)=O)cc1 (stereo not drawn)	-21.9%	104		18.6 µM (active)			inactive			18.6 µM (active)
Cc1cc(O)c2c(c1)C(=O)c1cccc(O)c1C2=O	32.6%	116		inactive	inactive	inactive	inactive			inactive
Cc1cc(Nc2cc(NC(=O)c3c(Cl)cccc3Cl)ccn2)nc(N)n1				0.296 µM (active)	0.296 µM (active)	0.263 µM (active)	0.332 µM (active)	34.3 µM (active)	3.32 µM (active)	0.332 µM (active)
CN1CCN(c2ncc(-c3cc(Cl)cc(Cl)c3Cl)c(N)n2)CC1	4.6%				inactive				23.5 µM (active)	8.33 µM (active)
C[C@H](CCC(=O)O)[C@H]1CCC2C3C[C@H](O)[C@@H]4C[C@H](O)CC[C@]4(C)C3CC[C@@]21C (stereo partly drawn)	10.8%	119		inactive	inactive	inactive				inactive
